# From PubChem BioAssay AID493152 (Sanford-Burnham Center for Chemical Genomics, 2011)
# This is one part of the list. Calls of active or inactive are those of the source.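 Rule for the calls: active = inhibition reaching a set limit in any replicate at 20 µM, the limit being 80% of the first screen's; inactive = the rest.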
# Target: DNA dC->dU-editing enzyme APOBEC-3G (Homo sapiens) (UniProt Q9HC16)
# Assay: APOBEC3G deaminase inhibitor retest, confirmation, biochemical, fluorescence, single-stranded DNA substrate, single concentration (AID 493152)
# Conditions: recombinant A3G ssDNA deaminase, UDG/FAM-TAMRA fluorescence; at 20 µM; stronger effect = higher value
# Sequence of DNA dC->dU-editing enzyme APOBEC-3G (Homo sapiens) (Q9HC16 whole entry, looked up): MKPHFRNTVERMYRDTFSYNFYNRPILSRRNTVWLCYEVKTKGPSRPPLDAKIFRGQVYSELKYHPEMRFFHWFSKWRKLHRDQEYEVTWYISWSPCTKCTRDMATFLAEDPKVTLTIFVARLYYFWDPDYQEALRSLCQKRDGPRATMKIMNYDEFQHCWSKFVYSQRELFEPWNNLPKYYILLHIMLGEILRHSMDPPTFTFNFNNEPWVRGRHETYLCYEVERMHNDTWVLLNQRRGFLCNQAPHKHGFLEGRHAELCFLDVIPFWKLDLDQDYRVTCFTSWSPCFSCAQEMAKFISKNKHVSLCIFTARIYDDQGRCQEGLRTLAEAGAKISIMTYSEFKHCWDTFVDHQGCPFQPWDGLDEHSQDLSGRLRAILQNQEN
structure (smiles),measurement,value
COC(=O)N(c1ccc(OC)cc1)P1(=S)OCCC(C)O1 (stereo unspecified),inhibition,42.1% (active)
